An excerpt weighted towards active compounds, which were near 2.4% of everything screened.
D2 ag-1: agonists of human D2 dopamine receptor; activation, % at 2 µM; 340,000 tested, 0.53% active; HEK293 T-REx D2 cells, calcium flux agonist mode;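 active = activation over 3 SD above normal in the single-dose calcium agonist read, cut at about 30% in these data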
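Tetracycline-induced HEK293 T-REx cells with force-coupled D2 receptor, plated overnight at 30 C, loaded with no-wash calcium dye. After a 10 s baseline, compound was pin-added and calcium flux read kinetically for 180 s; calcium rises flagged agonists.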
D2 antagonist: antagonists of human D2 dopamine receptor. P14416. HEK293 TREx D2 cells, calcium flux, dopamine EC80. inhibition, % at 10 µM. 340,000 tested, 2% active. AID 485344; in the data active = inhibition above about 30%; inactive = below that, where a call was filed
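Read-out: kinetic calcium fluorescence (1 cycle/s) in inducible HEK293 T-REx D2 cells after an EC80 dopamine addition that followed 180 s compound preincubation. Loss of the dopamine response indicates antagonism.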
D2 PAM-1: positively modulates the human D2 dopamine receptor allosterically; 340,000 tested, 0.34% active; potentiation, % at 10 µM; P14416; HEK293 T-REx D2, calcium flux, EC20 dopamine potentiation;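 active = potentiation over 3 SD above the plate norm, cut at about 30% in these data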
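Cells plated with tetracycline inducer and held overnight at 30 C; calcium dye loaded 30–90 min at room temperature; baseline taken, compound added and read 180 s; EC20 dopamine then added and read 180 s.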
D2 PAM-2: human D2 receptor positive allosteric modulation | P14416 | DiscoveRx D2 beta-arrestin cells, luminescence, 90 min; 100% = 57 uM dopamine signal | potentiation, % (test concentration not listed) | 360,000 tested, 0.23% active | AID 624464; in the data active = potentiation above about 50%; inconclusive = mostly about 30% to 49%
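PathHunter beta-arrestin assay in DiscoveRx D2 cells. Compounds were added with an EC20 of dopamine (50 nM final) for 90 min at 37 deg C. Luminescence was read 1 h after detection reagent, with 57 uM dopamine as the EC100 control.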
D2 ag-2: agonists of human D2 dopamine receptor (beta-arrestin); DiscoveRx PathHunter D2 beta-arrestin, luminescence, 90 min; 100% = 57 uM dopamine signal; activation, % (test concentration not listed); 360,000 tested, 0.084% active; AID 624465; in the data active = activation above about 40%; inconclusive = between about 15% and that limit
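Agonist mode: compounds alone added to overnight-plated D2 PathHunter cells for 90 min at 37 C, with 57 uM final dopamine (EC100) defining full response. Beta-arrestin recruitment detected by chemiluminescent reagent, read after 1 h at ambient temperature.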
D3 arrestin ag: confirmation of human D3 dopamine receptor agonists, beta-arrestin | DiscoveRx D3 beta-arrestin cells, luminescence, 90 min | Potency, µM (titrated, usually from 76.9 µM), actives largely listed as activators | AID 720506 | 2,300 tested, 4% active | shares compounds with D2 ag-1; note: nearly all actives have a fitted effect of over 70% in size
Target sequence (P35462 whole entry, looked up): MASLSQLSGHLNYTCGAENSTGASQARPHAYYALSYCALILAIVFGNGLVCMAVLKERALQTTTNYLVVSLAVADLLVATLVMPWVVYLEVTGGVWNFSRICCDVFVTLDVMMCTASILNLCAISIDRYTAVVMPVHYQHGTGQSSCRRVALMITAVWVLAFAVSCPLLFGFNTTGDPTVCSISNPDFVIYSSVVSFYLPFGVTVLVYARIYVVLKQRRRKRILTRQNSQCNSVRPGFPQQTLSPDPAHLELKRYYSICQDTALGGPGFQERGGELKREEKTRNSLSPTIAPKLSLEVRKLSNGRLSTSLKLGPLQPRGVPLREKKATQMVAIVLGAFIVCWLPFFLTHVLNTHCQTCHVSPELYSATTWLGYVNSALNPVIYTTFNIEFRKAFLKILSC
D2 ag-3: activates human D2 dopamine receptor in D3 counterscreen | Potency, µM (series often up to 76.9 µM), usual class: activators | 2,300 tested, 5.9% active | DiscoveRx PathHunter D2 beta-arrestin, luminescence, 90 min; response scale: percent relative to full dopamine signal | shares compounds with D2 ag-1; note: nearly all actives have a fitted effect of over 70% in size
Hits are given with their value; 0 = inactive; ? = inconclusive; - = not tested or not shown; ! = not active in a repeat. Unless noted, calls come from the whole dose curve; as a rule, active = well fitted activation curve with a large enough effect; inconclusive = small, poorly fitted or top-dose-only effect; inactive = flat fitted curve, though single readings scatter.

SMILES	D2 ag-1	D2 antagonist	D2 PAM-1	D2 PAM-2	D2 ag-2	D3 arrestin ag	D2 ag-3
O=C(c1ccccc1)N1CCN(CC#Cc2ccccc2)CC1	-	-	0	0	0	?	0
CN1/C(=C\C(=O)c2cncc(Br)c2)C(C)(C)c2ccccc21	0	0	0	0	0	-	-
CCn1c2ccccc2c2cc(CN3CCN(C(=O)c4ccco4)CC3)ccc21	0	0	0	0	0	?	0
Cc1ccc(C(=O)N2CCN(Cc3ccccc3)CC2)o1	50.2	0	0	0	0	0	0
COc1ccc(OC)c(CNc2ccc([N+](=O)[O-])cc2C)c1	57.0	0	0	0	0	0	0
OCCC1CN(C/C=C/c2ccco2)CCN1Cc1ccccc1 (centres undefined)	0	0	0	0	0	0	0
Nc1nc(CN2CCN(c3ccccc3F)CC2)nc(Nc2ccccc2)n1	60	47	0	0	0	0	0
CCN1C(C(=O)Nc2cc(C)on2)=C(O)c2ccccc2S1(=O)=O	38	0	0	0	0	0	0
CCCCNCCCOc1cccc(Cl)c1Cl	49	87	0	0	0	0	0
CCn1c(=O)cc(SCC(=O)N2CCN(C(=O)c3ccco3)CC2)c2ccccc21	0	0	0	0	0	-	-
CC(OC(=O)COc1ccc(C#N)cc1)C(=O)c1ccccc1 (centres undefined)	0	32	0	0	0	0	0
Cc1ncc(C[n+]2csc(CCO)c2C)c(N)n1	55!	68!	0	0	0	0	0
O=C(c1cccc(NS(=O)(=O)c2ccc(Br)cc2)c1)N1CCN(c2ccccc2O)CC1	0	0	0	0	0	0	0
COc1ccc(CC(=O)Nc2sc3c(c2C(N)=O)CCCC3)cc1OC	0	0	0	0	0	-	-
Cc1ccc(C(=O)NCC(=O)NCC(=O)OCC(=O)c2ccc(F)cc2)cc1	48.7	0	0	0	0	0	0
Cc1c(Nc2nc(-c3ccccc3)cs2)c(=O)n(-c2ccccc2)n1C	0	0	0	0	0	-	-
FC(F)(F)c1ccccc1CN1CCCC(N2CCN(c3ccccc3)CC2)C1 (centres undefined)	62	78	0	0	0	0	0
Cc1cccc(NC(=O)c2ccc(-n3c(C)nnc3C)cc2)c1	0	-	0	-	-	-	-
COc1cccc(Cn2c(=O)n(CCc3ccccc3)c(=O)c3c2c2cc(OC)ccc2n3C)c1	0	-	0	-	-	-	-
CCOC(=O)c1c(NC(=O)CSc2cn(CCNC(=O)c3ccc(OC)c(OC)c3)c3ccccc23)sc2c1CCC2	0	-	0	-	-	-	-
Cc1ccc(Nc2nc(N)nc(CN3CCN(c4ccccc4F)CC3)n2)cc1	75	78	0	0	?	0	?
O=C(Cc1c(F)cccc1Cl)NNC(=O)c1ccncc1	0	0	0	0	0	0	0
COCCN(CC(=O)Nc1cccc(C)c1C)C(=O)c1ccc2ccccc2n1	0	0	0	0	0	-	-
O=C1OC(N2CCN(c3ccccn3)CC2)c2ccccc21 (centres undefined)	55	34	0	0	0	0	0
Cc1nn(C)c2c1c(C(F)(F)F)cc(=O)n2CC(=O)N1CCC(C)CC1	0	-	0	-	-	-	-
SMILES	D2 ag-1	D2 antagonist	D2 PAM-1	D2 PAM-2	D2 ag-2	D3 arrestin ag	D2 ag-3
CCN(CC)CCNC(=O)c1cc2c(-c3ccc(Cl)cc3)nn(C)c2s1	0	0	0	0	0	-	-
CN(C(=O)c1ccc(NC(=O)Cc2ccc(NC(=O)C3CCN(C(=O)c4ccccc4)CC3)cc2)cc1)C1CC1	0	0	0	0	0	0	0
COc1cc(OC)cc(-c2nc3nc(C)c(CCC(=O)Nc4ccc(C)c(C)c4)c(C)n3n2)c1	0	-	0	-	-	-	-
CSc1nnc(C)c(=O)n1COC(=O)c1ccccc1	0	0	0	0	0	-	-
CC(CCc1ccc(O)cc1)NCc1ccc(Br)cc1 (centres undefined)	38.8	31.7	0	0	0	?	0
COc1ccc2c(C)cc(=O)oc2c1OCC(O)CN1CCOCC1 (centres undefined)	-	-	-	0	0	-	-
Cc1ccc(Nc2c3c(nc4nncn24)CCC3)c(C)c1	0	-	0	-	-	-	-
Oc1ccc(N2CCN(Cc3ccc(OCCCN4CCCCC4)cc3)CC2)cc1	72	91	0	0	47	?	4.5µM
Cc1cccc(C)c1NC(=O)CN1C(=O)S/C(=C\c2cccn2-c2cccc(C(=O)O)c2)C1=O	0	0	0	0	0	-	-
COc1cccc(/C=C2/CCC(CN(C)C)C2=O)c1 (centres undefined)	-	-	-	0	0	-	-
CCNC(=O)C(=O)Nc1ccc([N+](=O)[O-])cc1	0	0	0	0	0	0	0
CCN(Cc1ccncc1)C(=O)c1ccccc1NS(=O)(=O)c1ccc(Br)cc1	-	-	0	0	0	0	0
CCOC(=O)C1CCN(Cc2ccc(N(C)C)cc2)CC1	42	0	0	0	0	0	0
Cc1ccc(S(=O)(=O)N2CCCN(Cc3nc4ccccc4c(=O)[nH]3)CC2)cc1	0	0	0	0	0	-	-
CCN(CC)c1ccc(NC(=S)NC(=O)Cc2ccccc2)cc1	73	77	0	0	0	0	0
Cc1cc(C)c2ccc(N)nc2c1O	0	0	0	0	0	-	-
COC(=O)C1=C(C)OC(N)=C(C#N)C1c1cc2cc(C)ccc2nc1Cl (centres undefined)	0	0	0	0	0	-	-
COc1ccc(CC(=O)NC(C)(C)CC(C)=O)cc1OC	0	0	0	0	0	-	-
CC(=O)c1cccc(NC(=O)CN2C(=O)c3cccnc3Sc3ccccc32)c1	0	-	0	-	-	-	-
COc1ccccc1CNC(=O)c1ccc2c(c1)CCN2S(=O)(=O)c1ccc(Cl)cc1	0	-	0	-	-	-	-
O=C(O)CCc1nc2ccccc2c(=O)[nH]1	0	0	0	0	0	0	0
COc1ccc(CC(=O)Nc2ccc(S(=O)(=O)NC(C)C)cc2)cc1	-	-	-	0	0	0	0
CCOC(=O)c1oc2c(c1C)C(=O)CCC2	0	0	0	0	0	0	0
